# In the library only some 10% were active in any assay of this set; here they are far more common.
# SW480 rereplic: DNA re-replication induction in SW480 cells; SW480 DNA re-replication, Hoechst DNA content imaging, 48 h; actives 1.8% (n = 340,000); Potency, µM (highest dose often 46.1 µM), inactives show at the highest dose re-replication activation, actives largely listed as activators; AID 624297; also: % of control where 0% means no effect; nearly all actives have a fitted effect of over 55% in size
#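 Quantitative HTS format with DMSO vehicle controls; 48 hr drug incubation at 37 C, then 40 min Hoechst staining and scanning imager measurement at 405 nm excitation.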
# RORg inh: blocks mouse ROR gamma transcriptional activity; Drosophila S2 Gal4-RORgamma UAS-luciferase reporter, 20 h; actives 5.4% (n = 310,000); P51450; Potency, µM (doses to about 53.6 µM), without a hit: at the highest dose activity change, negative = inhibition, hits mostly inhibitors; also: % is scaled to controls: 0 for no effect and ±100 for the full control effect; nearly all actives have a fitted effect of over 60% in size
# Target sequence (P51450 whole entry, looked up, the tested form may be a part): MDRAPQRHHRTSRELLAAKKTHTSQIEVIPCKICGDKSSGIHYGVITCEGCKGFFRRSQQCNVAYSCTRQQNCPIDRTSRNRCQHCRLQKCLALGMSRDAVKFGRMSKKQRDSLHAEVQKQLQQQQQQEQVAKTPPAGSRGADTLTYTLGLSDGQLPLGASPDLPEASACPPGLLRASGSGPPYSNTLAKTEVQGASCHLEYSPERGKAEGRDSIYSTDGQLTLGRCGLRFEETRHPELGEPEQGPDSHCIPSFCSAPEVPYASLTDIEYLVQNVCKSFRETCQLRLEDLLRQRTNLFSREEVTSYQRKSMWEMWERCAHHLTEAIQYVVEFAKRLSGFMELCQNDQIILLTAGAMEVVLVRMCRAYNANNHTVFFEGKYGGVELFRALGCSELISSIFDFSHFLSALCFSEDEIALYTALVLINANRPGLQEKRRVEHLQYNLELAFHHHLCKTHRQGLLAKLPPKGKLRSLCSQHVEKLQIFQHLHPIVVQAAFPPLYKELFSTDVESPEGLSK
#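 Read-out: Photinus luciferase luminescence; inhibitors lower reporter signal. Insect Schneider cells with Gal4-ROR gamma fusion under metallothionein promoter, UAS reporter; 700 uM final copper sulfate induction, 20 hr, ambient temperature.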
# ELG1 repair inh: inhibitors of ELG1-dependent DNA repair in HEK293T cells. HEK293T ELG1-luciferase reporter, luminescence, 16 h; DNA damage induced by 5-fluorouridine. Potency, µM (top dose mostly 46.1 µM), for inactives: at the highest dose activity change, negative = inhibition, actives largely listed as inhibitors. actives 2.3% (n = 330,000). AID 504467; also: % is scaled to controls: 0 for no effect and ±100 for the full control effect; nearly all actives have a fitted effect of over 55% in size
#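 Cells (2,000 per well) received 5-fluorouridine plus test compound or DMSO and were incubated 16 hr at 37 °C, 5% CO2. Luciferase activity was read by luminescence 30 min after ONE-Glo addition; signal suppression marked inhibition of damage-induced ELG1 function.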
# MCF10A rerep: DNA re-replication induction in MCF 10a cells. MCF 10A DNA re-replication, Hoechst nuclear intensity, 48 h. Potency, µM (highest dose often 46.1 µM), for inactives: at the highest dose activity, positive = re-replication, most hits filed as activators. actives 2.9% (n = 350,000). AID 624296; also: % of control where 0% means no effect; nearly all actives have a fitted effect of over 50% in size
# VP16 counter: counter-screen for ROR gamma inhibitors: Gal4-VP16 reporter; Drosophila S2 Gal4-VP16 UAS-luciferase, luminescence, 20 h; Potency, µM (doses to about 53.6 µM), for inactives: top-dose activity, negative = inhibition, usual class: inhibitors; actives 3.5% (n = 310,000);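 also: Gal4-VP16 expression switched on by copper sulfate through the metallothionein promoter; % is scaled to controls: 0 for no effect and ±100 for the full control effect; nearly all actives have a fitted effect of over 50% in size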
# Starred values were filed as active, the others as inactive; ? = inconclusive; / = no result shown; [ ] = remark or other dose. Calls follow the shape of the dose curve; as a rule, active = well fitted curve in the direction sought with a large enough effect; inconclusive = small, poorly fitted or top-dose-only effect, or another doubt; inactive = no such curve, though single readings can be large; an effect the other way counts as inactive or inconclusive. Potency is read from the fitted curve at half-maximal effect.
SMILES,SW480 rereplic,RORg inh,ELG1 repair inh,MCF10A rerep,VP16 counter
Cc1ccsc1/C=N/Nc1ncnc2nc[nH]c12,-10.0%,-15.6%,?,0.3%,?
C[C@@H](O)CNC(C)(C)CC(=O)N[C@@H]1CCc2ccccc2N(Cc2ccc(-c3ccccc3-c3nn[nH]n3)cc2)C1=O,/,-2.2%,/,/,1.0%
Oc1c(Br)cc(/C=N/NC(=S)NCc2ccco2)cc1Br,1.3%,?,8.7%,12.2%,-10.4%
COC(=O)c1ccccc1SC1CC(=O)N(c2ccccc2)C1=O (stereo unspecified),-703.9%,?,11.4%,-4.6%,?
CCOP(=O)(OCC)c1nc(-c2ccccc2Cl)oc1N1CCOCC1,-17.7%,7.6%,-1.7%,?,-9.1%
Cc1cc(Cl)c(OCCCn2ccnc2)c(Br)c1,-9.2%,17.8µM*,-16.7%,12.3%,?
CCC1=NN(C(=O)c2ccc(Br)cc2)C(O)(c2ccccc2)C1 (stereo unspecified),1.3%,12.6µM*,-0.1%,?,7.08µM*
COCc1cc(Sc2ccc(Cl)cc2)nc(C)n1,?,0.0%,-6.7%,2.0%,-4.7%[10 µM]
CC(C)c1cc(N2CCN(C(=O)c3ccco3)CC2)n2c(nc3ccccc32)c1C#N,28.7%,-27.4%,-19.2%,23.1µM*,2.7%
Fc1cccc(/C=N/NC(=S)Nc2ccccc2Cl)c1,/,0.708µM*,?,5.6%,1µM*
Cc1cccc(-n2ccnc2CN2CCC(CO)(Cc3ccccc3)CC2)c1,-5.3%,15.8µM*,-10.9%,2.8%,-4.4%
CC(NC(=O)Cn1ncc(Cl)c(Cl)c1=O)C12CC3CC(CC(C3)C1)C2 (stereo unspecified),5.17µM*,12.6µM*,18.4µM*,3.66µM*,?
CNC(=O)c1ccc(-n2cccn2)nc1,3.8%,12.2%,10.9%,0.6%,-2.2%
COC(=O)c1ccc(C(=O)OC)c(NC(=S)N2CC(C)CC(C)C2)c1 (stereo unspecified),-54.3%,11.2µM*,-0.3%,-66.8%,14.4%
O=C(O)c1cc(C2CC2)nc2ccccc12,-12.4%,-28.5%,15.4%,-6.3%,-10.1%
O=C(NCCSCc1c(F)cccc1Cl)Nc1ccccc1,2.2%,39.6%,13.5%,?,27.0%
Cc1cc(=O)oc2cc(OCC(=O)N/N=C/c3ccccc3O)ccc12,2.1%,2.24µM*,1.8%,-13.7%,-18.7%
Cc1n[nH]c(=S)n1/N=C/c1ccccc1OCc1ccc(Cl)cc1,?,4.47µM*,?,5.8%,?
COCCN(C(=S)Nc1ccccc1C)C(C)c1cccs1 (stereo unspecified),-3.0%,?,-1.1%,17.7%,?
N#C/C(=C\c1c(N2CCC(C(N)=O)CC2)nc2ccccn2c1=O)S(=O)(=O)c1ccc(Cl)cc1,1.2%,29.5%,-5.0%,7.1%,10.0%
COc1ccc(N(Cc2ccccc2)S(=O)(=O)c2cc(C(=O)O)ccc2Cl)cc1,-3.3%,-1.5%,-4.3%,18.4µM*,-13.7%
O=C(NCC(=O)N1CCN(C/C=C/c2ccccc2)CC1)c1ccc(OC(F)F)cc1,-11.7%,/,?,1.3%,/
CC1CCN(Cc2nnnn2-c2ccc(Cl)cc2)CC1,1.8%,-24.5%[10 µM],6.0%,?,-4.6%
CO[C@@H]1COC(=O)[C@@H](C)COC(=O)[C@@H](C)NC(=O)C/C=C\[C@@H]1C,/,-20.4%[10 µM],/,/,3.5%[10 µM]
CN(CC(=O)N1CCN(Cc2ccccc2)CC1)C(=O)Cc1cccc2ccccc12,3.6%,/,2.8%,13.1%,/
SMILES,SW480 rereplic,RORg inh,ELG1 repair inh,MCF10A rerep,VP16 counter
Cc1ccc(S(=O)(=O)NC(=O)c2ccc(-c3ccc(-c4ccccc4)cc3)o2)c(C)c1,-4.2%,39.2%,2.6%,?,9.1%
Cc1onc(-c2ccccc2Cl)c1C(=O)N1CCN(c2nc3ccccc3s2)CC1,-11.3%,1.6%,13µM*,10.6%,-11.8%
C/C(N)=C(/C#N)C(=O)CSc1nc2ccccc2c(=O)n1-c1ccccc1C,14.7%,?,-16.4%,22.9%,-3.6%
Cc1cc(C)cc(NC(=O)[C@H](Cc2c[nH]c3ccccc23)NC(=O)[C@@H]2Cc3ccccc3CN2)c1,18.4µM*,-16.4%,-5.8%,20.6µM*,?
CSc1nc(SCCN(C)C)c2c3c(sc2n1)COC(C)(C)C3,-41.5%,0.2%,-15.0%,8.7%,-1.1%
CCCCC(=O)NC(=S)Nc1ccc(S(=O)(=O)N2CCCC2)cc1,-1.6%,12.6µM*,?,?,-19.7%
CCN=c1scc(C)n1/N=C/c1cc(Br)c(O)c(Br)c1,-3.2%,-22.0%,?,20.6µM*,4.2%
CC(C)c1cc(NCC2CCCO2)n2c(nc3ccccc32)c1C#N (stereo unspecified),?,-27.5%,16.4µM*,?,-0.4%
O=C1C(=Cc2cccn2-c2ccccc2)C(=O)c2ccccc21,18.4µM*,21.0%,?,9.4%,-5.7%
COc1ccc(-c2n(Cc3ccccc3)c3ccccc3[n+]2Cc2ccccc2)cc1,?,5.62µM*,?,3.8%,5.01µM*
CN1/C(=C\C(=O)c2cccc(S(=O)(=O)N3CCCCC3)c2)C(C)(C)c2ccccc21,?,?,18.4µM*,?,-9.5%
O=C(c1nc2ccc(Cl)cn2c1CN1CCCC(CO)C1)N1CCc2ccccc2C1 (stereo unspecified),2.1%,0.4%,5.1%,0.3%,8.0%
Cc1cc(NC(=O)CSc2nc(-c3cccs3)nc3ccccc23)no1,5.8µM*,/,3.2%,14.6µM*,/
COc1ccccc1NC(=O)Nc1nc(CC(=O)N2CCN(c3ccccc3F)CC2)cs1,-429.0%,/,16.4µM*,?,/
CN1CCN(C(=O)c2ccc(OCCOc3ccccc3)cc2)CC1,-8.6%,12.6%,8.9%,11.4%,1.0%
O=C(NCCCN1CCOCC1)c1cnccn1,-11.2%,-17.2%,21.8%,-4.0%,0.8%
CCOC(=O)C(CCCP(=O)(c1ccccc1)c1ccccc1)(NC(C)=O)C(=O)OCC,1.5%,5.0%,0.0%,3.9%,15.0%
COc1ccc(S(=O)(=O)Nc2ccc(O)c3ccccc23)cc1,?,0.0%,9.2µM*,?,-5.6%
Cn1nnc(NC(=S)NC(=O)c2cc3ccccc3o2)n1,6.3%,1.12µM*,18.2%,-8.4%,6.31µM*
C=C1C(=O)OC2CC1C(OC(C)=O)CC(C)=CCCC(C)=CCC[C@@]2(C)O (stereo partly specified),/,5.62µM*,/,/,?
O=C(Nc1nc2cc3c(cc2s1)OCO3)C1=COCCO1,16.4µM*,4.47µM*,?,?,3.98µM*
CC(C)C12CN3CC(C(C)C)(CN(C1)C3(C)C)C2=O,-2.7%,-5.6%,4.3%,9.1%,12.4%
